From PubChem BioAssay AID1117361 (Southern Research Institute, 2015)
The campaign covered roughly 3,600 compounds. About 900 (25%) were called active. The rule behind the calls is not given here. The list is a sample of the results. Entries with a potency or affinity are not part of this list.

Target: Protein Tat (Human immunodeficiency virus type 1 group M subtype B (isolate HXB2)) (UniProt P04608)
Assay: inhibitors of Tat binding to TAR RNA, dose response, counter-screen for Vif-APOBEC3G degradation inhibitor project, biochemical, fluorescence polarization, FAM-labeled TAR RNA (AID 1117361)
Details: outcome: dose series up to 100 µM unless noted; series mostly up to 100 µM

Row | Structure (SMILES) | outcome
1 | CCc1nc(SCC(=O)Nc2ccc(C(=O)O)cc2)n[nH]1 | inactive
2 | S=c1[nH]nc(COc2ccc(Cl)cc2)o1 | inactive
3 | O=C(NNc1cc(Cl)cc(Cl)c1)c1c(F)cccc1Cl | inactive
4 | S=c1nc(-c2ccc(Br)cc2)oc2c1CCCC2 | inactive
5 | CCOC(=O)N1CCN(CC(=O)c2ccc3c(c2)CCN3C(C)=O)CC1 | inactive
6 | Cc1ccc(Cc2cnc(NC(=O)/C(C#N)=C/c3ccc(-c4ccc([N+](=O)[O-])cc4)o3)s2)cc1 | inactive
7 | CC(OC(=O)c1ccc([N+](=O)[O-])o1)C(=O)NC1CCCCC1C (centres undefined) | inactive
8 | COc1cc(O)oc1C=Nc1ccccc1 | inactive
9 | CCOc1ccccc1C1CC(=O)NC(SCC)=C1C#N (centres undefined) | inactive
10 | O=S(=O)(Nc1ccc(Cc2ccncc2)cc1)c1ccc(Br)cc1 | inactive
11 | COc1ccc(N(CC(=O)NCCC2=CCCCC2)S(=O)(=O)c2ccccc2)cc1 | inactive
12 | O=C1CC(c2ccco2)CC(O)=C1C=NCC1CCNCC1 (centres undefined) | inactive
13 | CCCN(CC(=O)Nc1ccccc1C)C(=O)COC(=O)c1cnc(C)cn1 | inactive
14 | CC(C)(C)NC(=O)CSc1nnc(-c2ccncc2)n1Cc1ccccc1 | inactive
15 | CCOC(=O)Cn1c(=O)oc2cc(S(=O)(=O)NC3CCCc4ccccc43)ccc21 (centres undefined) | inactive
16 | CCn1c(SC(C)C(=O)NC2CCCc3ccccc32)nnc1-c1cccs1 (centres undefined) | inactive
17 | c1ccc2c(c1)ccc1nnc(SCc3ccc4c(c3)OCO4)n12 | inactive
18 | CCC(c1ccc(O)c(O)c1)C(CC)c1ccc(O)c(O)c1 (centres undefined) | inactive
19 | CSc1ccc(CN(C)CC(=O)NC(=O)NCCC2=CCCCC2)cc1 | inactive
20 | COc1cc(/C=N/N=C(N)N)ccc1OCc1ccc(Cl)cc1 | inactive
21 | CSc1cccc(-n2cc(-c3ccc4c(c3)OCO4)[nH]c2=O)c1 | inactive
22 | CSCC[C@@H](Nc1nc(-c2ccccc2)nc2c1oc1ccccc12)C(=O)O | inactive
23 | CN1CCN(C(=O)C2CCN(S(=O)(=O)c3cnc[nH]3)CC2)CC1 | inactive

Row | Structure (SMILES) | outcome
24 | COCCCNC(=O)c1cc(OC)c(OC)c(OC)c1 | inactive
25 | C/C=C/c1ccc(OCC(=O)N2CCc3cc(OC)c(OC)cc3C2)c(OC)c1 | inactive
26 | Cc1nn(-c2ccccc2)cc1/C=N/O | inactive
27 | CCCc1nc(SCC(=O)N2CCCc3ccccc32)c2c(=O)n(C)c(=O)n(C)c2n1 | inactive
28 | O=C(NC(Cc1ccccc1)c1nc2ccccc2[nH]1)c1cccc([N+](=O)[O-])c1 (centres undefined) | inactive
29 | CCOC(=O)C1=C(C)N=c2s/c(=C/c3ccco3)c(=O)n2C1c1cccc(OC)c1 (centres undefined) | inactive
30 | CCOC(=O)C1=C(C)NC(C)=C(C(=O)OCC)C1c1cn(-c2ccccc2)nc1-c1ccco1 | inactive
31 | O=C(CN1c2ccccc2Sc2ccccc21)NNC(=S)Nc1ccc(Cl)cc1Cl | inactive
32 | CCCn1nc(NC(=O)c2cccs2)c2cc3ccccc3nc21 | inactive
33 | CC1=C(SCc2ccccc2)C(=O)c2ccccc2C1=O | inactive
34 | CCCCNC(=O)c1onc(CSc2ccc(C(C)C)cc2)c1C(=O)O | inactive
35 | COc1ccc(CCN(C)C(=O)COC(=O)/C=C/c2ccc(C)o2)cc1OC | inactive
36 | Cn1nc(C(F)(F)F)c(C#N)c1N1CCN(c2ccc(F)cc2)CC1 | inactive
37 | Cn1cc(/C=C/C(=O)N2CCCC(C(=O)c3cccc(C(F)(F)F)c3)C2)cn1 (centres undefined) | inactive
38 | CCOC(=O)C1Nc2ccc(Br)cc2C2C=CCC12 (centres undefined) | inactive
39 | CC(C)Cc1nc2oc3c(NCC(C)O)ncnc3c2c2c1CCCC2 (centres undefined) | inactive
40 | O=C(NC1CCCCC1)C(c1ccc(F)cc1)N(C(=O)Cc1ccsc1)c1ccc(F)cc1 (centres undefined) | inactive
41 | O=C1C(O)CC2c3ccccc3CC3(CCCC3)N12 (centres undefined) | inactive
42 | Cc1ccc2c(c1)NC(=O)c1cc([N+](=O)[O-])ccc1O2 | inactive
43 | CCCCn1c(NCc2ccccc2NS(=O)(=O)c2ccc(C)cc2)nc2ccccc21 | inactive
44 | CCOC(=O)C1=C(c2ccccc2)NC(=O)NC1c1cc(Cl)c(O)c(OC)c1 (centres undefined) | inactive
45 | CCOc1ccc(NC(=O)C(C)SC(N)=O)cc1 (centres undefined) | inactive
46 | CCOc1cc(/C=C2/C(=O)N(c3ccccc3)N=C2C)ccc1OC(=O)c1ccco1 | inactive

Row | Structure (SMILES) | outcome
47 | O=C(NC1CCN(C(=S)NCc2ccco2)CC1)C12CC3CC(CC(C3)C1)C2 | inactive
48 | Cc1[nH]nc2c1C(c1cn[nH]c1-c1ccc(F)cc1)C(C#N)=C(N)O2 (centres undefined) | inactive
49 | COc1ccc2c(c1)O[C@@H](c1ccc3c(c1)OCO3)[C@H](OC(=O)Nc1cc(OC)c(OC)c(OC)c1)C2=O | inactive
50 | Cn1cc(Br)c(C(=O)NC2CCCCC2)n1 | inactive
51 | CCOCCCNC(=S)Nc1ccc2nc(N3CCN(CC)CC3)cc(C)c2c1 | inactive
52 | Cc1nn(Cc2ccc(Cl)cc2Cl)c(C)c1NC(=O)NC12CC3CC(CC(C3)C1)C2 | inactive
53 | Cc1c(C)c2ccc(O[C@@H]3O[C@H](CO)[C@H](O)[C@H](O)[C@H]3O)c(C)c2oc1=O | inactive
54 | Cn1c(SCC(=O)NC(c2ccccc2)c2ccccc2)nnc1-c1cccs1 | inactive
55 | CCCC(=O)Nc1ccc(Br)cn1 | inactive
56 | CC12CCC(C(=O)Nc3ccc(Br)cn3)(OC1=O)C2(C)C (centres undefined) | inactive
57 | O=C(Nc1ccc(F)cc1F)c1noc2c1CCC2 | inactive
58 | O=C(Nc1ccccc1F)c1ccc(S(=O)(=O)NCC2CCCO2)cc1 (centres undefined) | inactive
59 | CC(C)(C)C1CCC(OC(=O)C[N+]2(C)CCCCC2)CC1 (centres undefined) | inactive
60 | COc1ccc(CNC(=O)C2CCCN(S(=O)(=O)c3c(C)nn(C)c3C)C2)cc1 (centres undefined) | inactive
61 | CCCn1c(Sc2nnnn2-c2ccccc2)n[nH]c1=O | inactive
62 | N#Cc1c(-c2ccccc2)nc2n1CCS2 | inactive
63 | O=C(Nc1nccc(-c2cccs2)n1)c1ccccc1Cl | inactive
64 | CCOc1cc(C(=O)Nc2c3c(nn2C(C)(C)C)CS(=O)C3)cc(OCC)c1OCC (centres undefined) | inactive
65 | O=C(CCCN1C(=O)c2ccccc2C1=O)NCC1CCCO1 (centres undefined) | inactive
66 | CCOn1c(=O)c(=O)n(OCc2ccccc2)c2ccccc21 | inactive
67 | Oc1ccc(Cl)cc1-c1cc(-c2ccccc2)n[nH]1 | inactive
68 | O=C(c1ccco1)N1CCN(S(=O)(=O)c2ccc(F)cc2)CC1 | inactive
69 | CN1CCN(C(=O)/C(=C/c2ccc(F)cc2)NC(=O)c2ccccc2)CC1 | inactive
